Results as given in PubChem BioAssay (NCATS).
Records with an inconclusive call do not appear. Activity calls are given as the source filed them. The call rests on the fitted dose curve; in most records, active means well fitted inhibition curve with a large enough effect; inconclusive means small, poorly fitted or top-dose-only effect; inactive means flat fitted curve, though single readings scatter.

Assays:
Test in all cases: qHTS profiling for inhibitors of Plasmodium falciparum proliferation (AID 504749); further: nearly all actives have a fitted effect of over 60% in size
Conditions in all cases: P. falciparum in erythrocytes, SYBR Green DNA, 72 h; series mostly up to 28.7 µM
FAB9 = tested on: FAB9
Procedure, shortened: (§1)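 Quantitative HTS: compounds pinned into medium, infected erythrocytes added (0.3% parasitemia, 2.5% hematocrit), 72 h culture at 37 C under 5% CO2. Saponin/Triton lysis with SYBR Green I, overnight RT, then fluorescence read.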

GB4 = tested on: GB4
Procedure, shortened: as §1

HB3 = tested on: HB3
Procedure, shortened: as §1

ICS = tested on: ICS
Procedure, shortened: as §1

JCK = tested on: JCK
Procedure, shortened: as §1

N140 = tested on: N140
Procedure, shortened: as §1

P93_24 = tested on: P93_24
Procedure, shortened: as §1

PAD = tested on: PAD
Procedure, shortened: as §1

PC15 = tested on: PC15
Procedure, shortened: as §1

P94_40 = tested on: P94_40
Procedure, shortened: as §1

Measured: Potency
Potency means the concentration at half of the fitted maximal effect.

CC(C)NC(C)C
not listed: P94_40
inactive: all other assays above

O=C1c2ccccc2C(=O)C1C(=O)C(c1ccccc1)c1ccccc1
not listed: GB4 | ICS
inactive: all other assays above

COC1CC(=C(c2cccs2)c2cccs2)C[N+](C)(C)C1 (stereo not given)
active: GB4 7.57 µM | HB3 8.91 µM | ICS 3.98 µM | N140 7.94 µM | P93_24 5.01 µM | P94_40 2.24 µM

O=C1c2ccccc2C(=O)c2ccccc21
active: HB3 11.2 µM | ICS 3.55 µM
inactive: JCK | P94_40

NC(=O)c1cc([N+](=O)[O-])cc([N+](=O)[O-])c1
inactive: FAB9 | HB3 | P94_40 | PAD

O=C1CN=C(c2ccccc2)c2cc([N+](=O)[O-])ccc2N1
inactive: all assays above

Cc1ncsc1CCCl
not listed: P93_24
inactive: all other assays above

COP(=S)(OC)Oc1ccc(SC)c(C)c1
not listed: JCK
inactive: all other assays above

Cc1nnc2n1-c1ccc(Cl)cc1C(c1ccccc1)=NC2
active: ICS 8.91 µM
not listed: JCK | P94_40
inactive: all other assays above

O=c1[nH]oc2c1CCNC2
not listed: JCK
inactive: all other assays above

Nc1ccc([As](=O)(O)O)cc1
not listed: GB4 | ICS | P94_40
inactive: all other assays above

C=CCN1C[C@H](C)N([C@H](c2ccc(C(=O)N(CC)CC)cc2)c2cccc(OC)c2)C[C@H]1C
inactive: JCK
active: ICS 12.6 µM

COc1ccc2c(c1)C13CCCC[C@@H]1C(C2)N(C)CC3 (stereo not given in full)
inactive: FAB9 | HB3 | JCK | N140

COP(=S)(OC)SCN1C(=O)c2ccccc2C1=O
inactive: all assays above

O=C(N/N=C/c1ccc([N+](=O)[O-])o1)c1cc([N+](=O)[O-])cc([N+](=O)[O-])c1O
active: HB3 1.58 µM | N140 0.708 µM | P93_24 0.1 µM | P94_40 0.0794 µM | PAD 0.0071 µM
inactive: PC15

O=C1Nc2ccc(Cl)cc2C(c2ccccc2Cl)=NC1O (stereo not given)
not listed: P93_24 | PAD | P94_40
inactive: all other assays above

CCOP(=S)(OCC)Oc1ccc2c(C)c(Cl)c(=O)oc2c1
active: P94_40 11.2 µM
not listed: ICS | N140 | P93_24
inactive: all other assays above

C=C(C)[C@H]1CN[C@H](C(=O)O)[C@H]1CC(=O)O
not listed: P93_24 | P94_40
inactive: all other assays above

CC(C)(C)NCC(O)c1cc(Cl)c(N)c(C(F)(F)F)c1 (stereo not given)
inactive: FAB9
active: GB4 12 µM | ICS 4.47 µM | JCK 11.2 µM | N140 2.82 µM | P93_24 3.55 µM | PAD 12.6 µM | PC15 11.2 µM
